Experimental data from PubChem BioAssay.
Active and inactive are the calls of the source.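 Rule for the calls: active = inhibition at or above 50% relative to wild type and mutant plate controls; inactive = inhibition below 50%.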

test: inhibitors of Chlamydomonas gravitaxis, primary screen, whole organism, Chlamydomonas reinhardtii, WT vs cilia-less mutant, absorbance, 96-well (AID 463189); conditions: OD600 absorbance, 2 days, at 10 µM, stronger effect = higher value;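 note: 0% = wild type cc124 cells in DMSO and 100% = ciliumless bld1 mutant cells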

inhibition, inactive:
O=c1cc(N2CCOCC2)oc2c(-c3ccccc3)cccc12 15.7%
N[C@@H](Cc1ccc(F)cc1)C(=O)O 2.39%
O=C(Nc1cc(C(=O)Nc2ccc(S(=O)(=O)O)cc2S(=O)(=O)O)cc(C(=O)Nc2ccc(S(=O)(=O)O)cc2S(=O)(=O)O)c1)Nc1cc(C(=O)Nc2ccc(S(=O)(=O)O)cc2S(=O)(=O)O)cc(C(=O)Nc2ccc(S(=O)(=O)O)cc2S(=O)(=O)O)c1 10.7%
CC(N)=O 0.285%
CC1=C(CC(=O)O)c2cc(F)ccc2/C1=C\c1ccc(S(C)(=O)=O)cc1 2.22%
Ic1ccc(N2CCN(Cc3c[nH]c4ncccc34)CC2)cc1 7.68%
O=C(O)c1cccnc1C(=O)O 3.76%
C#CCn1c(=O)c2c(ncn2C)n(C)c1=O 3.25%
Cn1c(=O)c2[nH]c(-c3ccc(S(=O)(=O)O)cc3)nc2n(C)c1=O -2.33%
COc1cc(Cc2cnc(N)nc2N)cc(OC)c1OC 0.332%
Nc1nc2[nH]c(=O)cnc2c(=O)[nH]1 5.48%
CCCCNc1ccc(C(=O)OCCN(C)C)cc1 8.43%
COc1cc(C(O)CO)ccc1O (centres undefined) 1.74%
NC(=O)c1ccccc1 -2.55%
COc1cccc(OC)c1OCCNCC1COc2ccccc2O1 (centres undefined) 0.114%
CN(C)C(=O)/N=N/C(=O)N(C)C -5.45%
O=C1NC(O)=NC1(c1ccccc1)c1ccccc1 -1.32%
COc1cc(CNC(=O)CCCCCCC(C)C)ccc1O -1.4%
CCN(CC)CCOC(=O)c1ccc(N)cc1 -0.871%
Clc1ccc(C(c2ccccc2Cl)C(Cl)Cl)cc1 (centres undefined) 11.1%
CC1CC2C3CCC4=CC(=O)C=C[C@]4(C)[C@@]3(F)[C@@H](O)C[C@]2(C)[C@@]1(O)C(=O)CO (some centres undefined) 5.99%
C[N+](C)(C)CCOC(N)=O 7.07%
CCn1cc(C(=O)O)c(=O)c2ccc(Cc3ccccc3)nc21 6.19%
CC(=O)SCC[N+](C)(C)C -2.92%
CCN(CC)C(=S)SSC(=S)N(CC)CC 12.2%
NCC1OC(O[C@@H]2[C@H](O)C(OC3C(O)C(N)CC(N)C3OC3OC(CO)C(O)C(O)C3N)O[C@@H]2CO)C(N)C(O)C1O (some centres undefined) 4.9%
Oc1cc(O)c2c(c1)O[C@H](c1ccc(O)c(O)c1)[C@@H](O)C2 2.87%
O=C(O)C1=CC(=C(c2ccc(O)c(C(=O)O)c2)c2ccc(O)c(C(=O)O)c2)C=CC1=O 0.098%
CCC(CO)Nc1nc(NCc2ccccc2)c2ncn(C(C)C)c2n1 (centres undefined) -6.72%
COc1cc2ncnc(Nc3cccc(Cl)c3)c2cc1OC -7.15%
CN=C(NC#N)NCCSCc1nc[nH]c1C 8.94%
CCCCS(=N)(=O)CCC(N)C(=O)O (centres undefined) -0.023%
N#C/C(=C\c1ccc(O)c(O)c1)C(=O)Nc1ccccc1 5.13%
O=S(=O)(c1cccc2c(I)cccc12)N1CCCNCC1 -1.51%
O=C(O)C1CCCN(CCC=C(c2ccccc2)c2ccccc2)C1 (centres undefined) 11.4%
CCCCC/C=C\CC(O)/C=C/c1cccc(CC(O)CCCCO)n1 (centres undefined) -1.14%
CC(N)=NCCCC[C@@H](N)C(=O)O 7.31%

inhibition, active:
Clc1ccccc1C(c1ccccc1)(c1ccccc1)n1ccnc1 96%
CCNC(=O)N1CCN(CCCC(c2ccc(F)cc2)c2ccc(F)cc2)CC1 133%
